The nature of assay [1]: antimalarial activity against Dd2 strain (AID 2302;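 active = growth inhibition above 50% at the single 2 µM test dose, taken to imply half-maximal potency below 2 µM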;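 note: 0% = DMSO untreated growth and 100% = chloroquine plus artemisinin killed control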). To be noted: P. falciparum Dd2 in RBCs, LDH growth readout, 72 h; at 2 µM; active compounds read high.
Assay [2] is described as follows: human hepatoma cell viability loss – ATP luminescence, cytotoxicity control for P. falciparum antimalarial project, primary screen (AID 2303;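 active = inhibition above 50%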;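 note: 0% = DMSO wells and 100% = digitonin-killed cells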). To be noted: HepG2 viability, 24-48 h, at 10 µM, active compounds read high.
In assay [3] the target is L-lactate dehydrogenase (Plasmodium falciparum (isolate CDC / Honduras)) (UniProt Q27743). Description: PfLDH activity inhibition – cell lysate, 3D7 strain, counter-screen for P. falciparum growth inhibition project (AID 2304).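 Note: 0% = vehicle and 100% = reference inhibitor.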 To be noted: P. falciparum 3D7 crude extract, LDH APAD/NBT absorbance; at 2 µM; active compounds read high. A general note: The purpose of a counterscreen is to sort out artefacts and off-target activity.
Sequence of L-lactate dehydrogenase (Plasmodium falciparum (isolate CDC / Honduras)) (Q27743 whole entry, looked up): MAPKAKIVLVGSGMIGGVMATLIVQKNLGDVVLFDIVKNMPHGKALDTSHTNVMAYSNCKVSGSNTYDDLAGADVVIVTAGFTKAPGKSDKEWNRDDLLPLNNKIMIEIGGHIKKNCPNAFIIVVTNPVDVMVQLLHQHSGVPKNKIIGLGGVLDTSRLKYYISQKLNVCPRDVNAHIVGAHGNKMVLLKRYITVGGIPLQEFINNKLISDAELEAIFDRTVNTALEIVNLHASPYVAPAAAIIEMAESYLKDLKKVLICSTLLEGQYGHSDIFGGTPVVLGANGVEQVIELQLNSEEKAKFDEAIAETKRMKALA

Assay [4] can be described thus: inhibition of 3D7 malaria parasite growth – strain 3D7 (AID 2306).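 Note: 0% = DMSO wells and 100% = chloroquine plus artemisinin control wells.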 Particulars: P. falciparum 3D7 erythrocytic growth, LDH absorbance, 72 h; at 2 µM; active compounds read high.
Assay [5] deals with Calcium-dependent protein kinase 1 (Plasmodium falciparum (isolate 3D7)) (UniProt P62344). Kind of assay: PfCDPK1 kinase inhibitors, biochemical, TCAMS library (AID 1159585; cut-off not given, nearly all actives have IC50 up to about 0.98 µM;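 note: inhibitors leave more ATP so luminescence rises with inhibition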). Particulars: recombinant PfCDPK1, Kinase-Glo ATP depletion luminescence. For orientation: Kinase-Glo measures the ATP left after a reaction by luminescence.
Sequence of Calcium-dependent protein kinase 1 (Plasmodium falciparum (isolate 3D7)) (P62344 whole entry, looked up): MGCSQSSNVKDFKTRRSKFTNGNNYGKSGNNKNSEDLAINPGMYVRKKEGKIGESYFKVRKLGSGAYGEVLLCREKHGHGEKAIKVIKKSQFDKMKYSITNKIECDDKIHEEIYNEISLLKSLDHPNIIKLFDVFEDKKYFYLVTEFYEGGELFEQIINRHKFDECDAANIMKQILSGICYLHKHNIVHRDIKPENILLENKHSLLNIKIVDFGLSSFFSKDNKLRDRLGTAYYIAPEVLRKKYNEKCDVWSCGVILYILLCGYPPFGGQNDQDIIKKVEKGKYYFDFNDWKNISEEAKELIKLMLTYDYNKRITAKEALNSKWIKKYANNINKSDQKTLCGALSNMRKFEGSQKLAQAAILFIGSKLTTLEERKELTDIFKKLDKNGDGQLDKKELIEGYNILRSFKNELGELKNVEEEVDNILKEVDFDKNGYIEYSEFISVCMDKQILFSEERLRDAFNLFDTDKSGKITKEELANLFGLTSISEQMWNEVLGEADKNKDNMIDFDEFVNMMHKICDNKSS
Assay [6] addresses Plasmodium falciparum protein kinase 6 (PK6, PF3D7_1337100) (UniProt Q8IDW1). Kind of assay: PfPK6 kinase inhibitors, biochemical, TCAMS library (AID 1159586). Particulars: recombinant PfPK6, Kinase-Glo ATP depletion luminescence.
For assay [7], the target named is Protein kinase 7 (PK7), Plasmodium falciparum 3D7 (PF3D7_0213400) (UniProt Q7YTF7). Description: inhibition of Plasmodium PK7 catalytic activity – biochemical, TCAMS antimalarial set, Kinase-Glo luminescence (AID 1159587). To be noted: recombinant PfPK7, Kinase-Glo ATP depletion luminescence.
Sequence of Protein kinase 7 (PK7), Plasmodium falciparum 3D7 (PF3D7_0213400) (Q7YTF7 1-343): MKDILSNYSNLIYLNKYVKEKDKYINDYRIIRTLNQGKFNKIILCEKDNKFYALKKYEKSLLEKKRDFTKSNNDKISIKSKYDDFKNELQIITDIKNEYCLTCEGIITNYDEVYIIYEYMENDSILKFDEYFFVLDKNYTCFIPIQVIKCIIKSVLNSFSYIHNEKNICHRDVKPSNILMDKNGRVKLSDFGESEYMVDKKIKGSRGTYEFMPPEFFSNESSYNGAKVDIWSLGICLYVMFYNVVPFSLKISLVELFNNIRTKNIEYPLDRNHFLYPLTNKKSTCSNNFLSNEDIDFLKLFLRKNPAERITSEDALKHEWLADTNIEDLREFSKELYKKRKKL
Assay [8] deals with Calcium-dependent protein kinase 4 (Plasmodium falciparum (isolate 3D7)) (UniProt Q8IBS5). Kind of assay: PfCDPK4 kinase inhibitors, biochemical, TCAMS library (AID 1159588; cut-off not given, nearly all actives have IC50 up to about 0.91 µM). To be noted: recombinant PfCDPK4, Kinase-Glo ATP depletion luminescence.
Sequence of Calcium-dependent protein kinase 4 (Plasmodium falciparum (isolate 3D7)) (Q8IBS5 whole entry, looked up): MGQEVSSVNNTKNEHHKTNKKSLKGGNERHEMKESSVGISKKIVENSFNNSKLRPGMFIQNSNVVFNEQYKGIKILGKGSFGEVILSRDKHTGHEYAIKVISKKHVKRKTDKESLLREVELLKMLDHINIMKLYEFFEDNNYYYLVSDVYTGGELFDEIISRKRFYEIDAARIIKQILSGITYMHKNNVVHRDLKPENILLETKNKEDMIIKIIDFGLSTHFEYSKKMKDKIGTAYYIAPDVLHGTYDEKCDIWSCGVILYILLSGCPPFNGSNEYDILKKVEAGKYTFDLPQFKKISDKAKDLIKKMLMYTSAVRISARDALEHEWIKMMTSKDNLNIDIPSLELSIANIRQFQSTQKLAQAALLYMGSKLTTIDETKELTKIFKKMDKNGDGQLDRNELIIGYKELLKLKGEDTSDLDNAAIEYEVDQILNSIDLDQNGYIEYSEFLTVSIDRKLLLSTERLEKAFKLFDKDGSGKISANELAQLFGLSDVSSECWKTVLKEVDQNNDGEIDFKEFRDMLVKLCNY

A number with no mark means an inactive call. For some assays here: Entries with a potency or affinity are not part of this list. The source made the active and inactive calls. Unless noted, the rule behind the calls is not given here.

The results in this text go back to PubChem BioAssay.

Sequence of Plasmodium falciparum protein kinase 6 (PK6, PF3D7_1337100) (Q8IDW1 1-305): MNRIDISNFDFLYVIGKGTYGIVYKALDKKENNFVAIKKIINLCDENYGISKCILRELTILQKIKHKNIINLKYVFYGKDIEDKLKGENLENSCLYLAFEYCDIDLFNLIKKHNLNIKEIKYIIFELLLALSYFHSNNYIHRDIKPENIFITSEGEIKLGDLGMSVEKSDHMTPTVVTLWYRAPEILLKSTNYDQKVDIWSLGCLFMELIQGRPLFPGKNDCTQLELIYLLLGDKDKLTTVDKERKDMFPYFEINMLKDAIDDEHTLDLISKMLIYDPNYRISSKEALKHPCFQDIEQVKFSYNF

With `COc1ccc(NC(=O)Nc2nc(-c3ccc(Cl)c(C)c3)cs2)cc1N1CCN(C)CC1`, the growth inhibition in assay [1] is 89% (active); in assay [4], 99% (active). In addition, the inhibition (as a rule, the drop in the measured response relative to a control, in per cent) in assay [2] is 9%; in assay [3], 0%. For the same molecule, the outcome in assay [5], in assay [6], in assay [7] and in assay [8] was inactive.
Turning to `NC1=NC(Cc2ccccc2)N(c2ccc(Cl)cc2)C(N)=N1` (configuration not stated), the growth inhibition in assay [1] was 4%; in assay [4], 93% (active). Moreover, the inhibition is 21% in assay [2] and -2% in assay [3]. Further, the outcome in assay [5], in assay [6], in assay [7] and in assay [8] was inactive.
Regarding `CN1CCC(c2ccc(NC(=O)c3ccc(-c4cccc(C(F)(F)F)c4)o3)cc2)CC1`, the growth inhibition was 23% in assay [1] and 86% (active) in assay [4]. Moreover, the inhibition in assay [2] was 23%; in assay [3] it was -3%. Further, the outcome in assay [5], in assay [6], in assay [7] and in assay [8] was inactive.
Regarding `COc1cccc(-c2ccc(C(=O)NCC3CCCN(Cc4cccc(C(F)(F)F)c4)C3)s2)c1` (configuration not stated), the growth inhibition in assay [1] is 18%; in assay [4], 85% (active). Besides, the inhibition in assay [2] was 10%; in assay [3], 0%. Further, the result in assay [5], in assay [6], in assay [7] and in assay [8] was inactive.
On to `O=C(/C=C/c1cccc2c1OCO2)Nc1ccnc2ccncc12`, for which the growth inhibition is 35% in assay [1] and 90% (active) in assay [4]. The results for the inhibition in assay [2] and in assay [3] were 17% and -4%, respectively. Moreover, the outcome in assay [5], in assay [6], in assay [7] and in assay [8] was inactive.
In the case of `CC=Cc1cc(Cc2cnc(N)nc2N)cc(CCC)c1OC`, the growth inhibition in assay [1] is 1%; in assay [4] it was 97% (active). In addition, the inhibition in assay [2] was 16%; in assay [3] it was 5%. The outcome in assay [5], in assay [6], in assay [7] and in assay [8] was inactive.
With `O=C(Nc1ccc2c(c1)CCN2C1CCN(Cc2cccc(F)c2F)C1)c1ccco1` (configuration not stated), the results for the growth inhibition in assay [1] and in assay [4] were 90% (active) and 87% (active), respectively. The inhibition is -4% in assay [2] and 0% in assay [3]. Besides, the result in assay [5], in assay [6], in assay [7] and in assay [8] was inactive.
As for `Cc1ccccc1C1CCN(C2CCC(NC(=O)/C=C/c3ccc(OC(F)(F)F)cc3)CC2)CC1` (configuration not stated), the growth inhibition in assay [1] was 67% (active); in assay [4] it was 100% (active). Besides, the results for the inhibition in assay [2] and in assay [3] were 96% (active) and -5%, respectively. Moreover, the result in assay [5], in assay [6], in assay [7] and in assay [8] was inactive.
In the case of `CCc1nc2nc(C)cc(Nc3ccc4c(c3)OCCO4)n2n1`, the growth inhibition is 55% (active) in assay [1] and 88% (active) in assay [4]. Also, the inhibition in assay [2] was 8%; in assay [3], -1%. Also, the outcome in assay [5], in assay [6], in assay [7] and in assay [8] was inactive.
As to `CC(C)c1ccc(NC(=O)c2ccc(CN3CCCN(Cc4cccc(Cl)c4)CC3)cc2)cc1`, the growth inhibition in assay [1] was 12%; in assay [4] it was 90% (active). The inhibition was 45% in assay [2] and 5% in assay [3]. Moreover, the result in assay [5], in assay [6], in assay [7] and in assay [8] was inactive.
For `CCN(CC)CCn1c(=N)n(CC(=O)c2ccc(-c3ccccc3)cc2)c2ccccc21`, the growth inhibition was 38% in assay [1] and 83% (active) in assay [4]. The results for the inhibition in assay [2] and in assay [3] were 32% and 0%, respectively. The result in assay [5], in assay [6], in assay [7] and in assay [8] was inactive.
In the case of `Cc1ccccc1C(O)CNc1ccnc(Nc2cccc(C#N)c2)n1` (configuration not stated), the growth inhibition in assay [1] is 12%; in assay [4], 94% (active). Further, the inhibition in assay [2] was 22%; in assay [3], 0%. Further, the outcome in assay [5], in assay [6], in assay [7] and in assay [8] was inactive.
Turning to `COc1ccc(CCNCC(O)COc2nccc3c(S(=O)(=O)N4CCCNCC4)cccc23)cc1OC` (configuration not stated), the growth inhibition in assay [1] is -5%; in assay [4], 96% (active). The inhibition was 59% (active) in assay [2] and -6% in assay [3]. Also, the outcome in assay [5], in assay [6], in assay [7] and in assay [8] was inactive.
Turning to `CCN(CCCN1CCCCC1)c1cc(C)nc(Nc2cccc(OC(F)(F)F)c2)n1`, the values for the growth inhibition in assay [1] and in assay [4] were 99% (active) and 102% (active), respectively. Further, the inhibition was 32% in assay [2] and -2% in assay [3]. Besides, the result in assay [5], in assay [6], in assay [7] and in assay [8] was inactive.
`CCCCN(CCCC)CCNC(=O)c1ccc(-c2nc3ccc(Cl)cc3[nH]2)c(OCC)c1`: the growth inhibition was 80% (active) in assay [1] and 101% (active) in assay [4]. The results for the inhibition in assay [2] and in assay [3] were 0% and 9%, respectively. In addition, the result in assay [5], in assay [6], in assay [7] and in assay [8] was inactive.
In the case of `CCOc1ccc(C(=O)Nc2cc(Br)c3c(c2)CNCC3)cc1C#N`, the growth inhibition in assay [1] is 32%; in assay [4] it was 97% (active). Also, the figures for the inhibition in assay [2] and in assay [3] were 17% and -6%, respectively. Further, the result in assay [5], in assay [6], in assay [7] and in assay [8] was inactive.
For the molecule `CC(CN1CCN(C)CC1)C(=O)Nc1cccc(-c2ccc(-c3nc4ccc(F)cc4[nH]3)cc2)c1` (configuration not stated), the growth inhibition in assay [1] is 98% (active); in assay [4], 101% (active). In addition, the inhibition in assay [2] is 10%; in assay [3], 1%. Besides, the outcome in assay [5], in assay [6], in assay [7] and in assay [8] was inactive.
Take `COc1cc2c(cc1OC)CN(CCc1ccc(NC(=O)c3cc4cc(OC(F)(F)F)ccc4[nH]3)cc1)CC2`: the growth inhibition was 20% in assay [1] and 99% (active) in assay [4]. For the same molecule, the inhibition in assay [2] is 36%; in assay [3], -3%. Further, the outcome in assay [5], in assay [6], in assay [7] and in assay [8] was inactive.
As to `O=C(Nc1ccccc1-c1ccccc1)C1CCCN1C(=O)Nc1ccc(Cl)cc1` (configuration not stated), the values for the growth inhibition in assay [1] and in assay [4] were 90% (active) and 96% (active), respectively. For the same molecule, the inhibition in assay [2] was -6%; in assay [3] it was -4%. The outcome in assay [5], in assay [6], in assay [7] and in assay [8] was inactive.
